Measured values reported in PubChem BioAssay (Tox21).
Results filed as inconclusive are left out. Active and inactive are the calls of the source. Unless noted, the call rests on the fitted dose curve; in most records, active means well fitted curve in the direction sought with a large enough effect in the repeat runs; inconclusive means weak or mixed curves; inactive means no such curve, though single readings can be large; an effect the other way counts as inactive or inconclusive.

What was measured:
[1] = qHTS assay for small molecule agonists of the p53 signaling pathway (AID 651631; calls by dose curve; further: nearly all actives have a fitted effect of over 15% in size)
Outline: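 Testing took place in human colorectal HCT-116 cells with stable p53RE-driven beta-lactamase. After 16 h of compound exposure at 37 °C, a FRET substrate was added and fluorescence recorded 2 h later.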

[2] = qHTS assay for small molecules that induce genotoxicity in human embryonic kidney cells expressing luciferase-tagged ATAD5 (AID 651632); further: nearly all actives have a fitted effect of over 15% in size
Outline: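 Increased luciferase signal from ATAD5-tagged reporter cells indicates DNA-damage-driven ATAD5 induction. HEK293T cells are treated for 16 hr at 37C before detection with Amplite.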

[3] = qHTS assay for small molecule agonists of the p53 signaling pathway - cell viability (AID 651633; calls by dose curve; further: series mostly up to about 83 µM; nearly all actives have a fitted effect of over 30% in size)
Outline: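 p53RE-bla cells were treated with compound for 16 hours at 37 C. Cytotoxicity was then measured as CellTiter-Glo luminescence after 30 min at room temperature.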

[4] = qHTS assay for small molecules that induce genotoxicity in human embryonic kidney cells expressing luciferase-tagged ATAD5 - cell viability (AID 651634; calls by dose curve; further: nearly all actives have a fitted effect of over 25% in size)
Outline: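 Cytotoxicity counterscreen in HEK293T cells bearing an ATAD5-luciferase reporter: live-cell protease activity measured by CellTiter-Fluor fluorescence after 15.5 hr compound exposure.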

[5] = qHTS assay for small molecule disruptors of the mitochondrial membrane potential - cell viability (AID 720634; calls by dose curve;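 further: human HepG2 liver cancer cells; series mostly up to about 83 µM; nearly all actives have a fitted effect of over 20% in size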)
Outline: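 After overnight attachment at 37 C, HepG2 cells received compound or DMSO vehicle for 1 hr. Viability is then taken from ATP-driven luminescence following a 30 min room-temperature CellTiter-Glo step.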

[6] = qHTS assay for small molecule disruptors of the mitochondrial membrane potential (AID 720635)
Outline: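 HepG2 cells exposed to compound 1 hr at 37C, then Mito-MPS dye 30 min. Ratio read of aggregate (540/590 nm) versus monomer (490/535 nm) fluorescence.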

[7] = qHTS assay to test for compound auto fluorescence at 590 nm (red) in HepG2 cells (AID 720674)
Outline: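 HepG2 cells, 2,000 per well in MEM with 10% FBS, attached overnight at 37 C, then got 23 nL compound or DMSO. After 1 hr at 37 C, 5% CO2, red fluorescence was read at 540/590 nm against Rose Bengal sodium as reference.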

[8] = qHTS assay to test for compound auto fluorescence at 535 nm (green) in HepG2 cells (AID 720675)
[9] = qHTS assay to test for compound auto fluorescence at 460 nm (blue) in HEK293 cells (AID 720678)
Outline: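 HEK293 cells (2,000/well, medium with 10% dialyzed FBS) attached 4-5 hr, then exposed to compound overnight at 37C, 5% CO2. Blue fluorescence read at 405/460 nm, with triamterene as reference fluorophore.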

[10] = qHTS assay to test for compound auto fluorescence at 590 nm (red) in HEK293 cells (AID 720679)
Outline: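 HEK293 cells (2,000/well, 10% dialyzed FBS) attached 4-5 hr, then dosed with compound or DMSO and incubated overnight at 37C, 5% CO2. Red fluorescence read at 540/590 nm, Rose Bengal sodium as reference fluorophore.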

[11] = qHTS assay to test for compound auto fluorescence at 535 nm (green) in HEK293 cells (AID 720680)
[12] = qHTS assay to test for compound auto fluorescence at 460 nm (blue) in HEK293 cell free culture (AID 720681)
Outline: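 Compounds were added to cell-free DMEM with 10% FBS and fluorescence read directly. The blue channel used 405 nm excitation and 460 nm emission, with triamterene as the reference fluorophore.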

[13] = qHTS assay to test for compound auto fluorescence at 535 nm (green) in HEK293 cell free culture (AID 720682)
Outline: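 DMEM + 10% FBS, cell-free; cpd or DMSO pinned in; Ex485/Em535 read; output as fluorescein-equivalent signal.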

[14] = qHTS assay to test for compound auto fluorescence at 590 nm (red) in HEK293 cell free culture (AID 720683)
Outline: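 Cell-free wells of DMEM with 10% FBS received compound, and intrinsic fluorescence was read at excitation/emission 540/590 nm. Values expressed as equivalence to Rose Bengal sodium.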

[15] = qHTS assay to test for compound auto fluorescence at 590 nm (red) in HepG2 cell free culture (AID 720684)
Outline: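 Compounds are added to culture medium (MEM, 10% FBS) lacking cells, then fluorescence is read at excitation 540 nm, emission 590 nm, with Rose Bengal sodium as the equivalency standard.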

[16] = qHTS assay to test for compound auto fluorescence at 460 nm (blue) in HepG2 cell free culture (AID 720685)
Outline: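 Compound (23 nL) or DMSO pinned into cell-free MEM with 10% FBS; blue fluorescence read at 405/460 nm excitation/emission, expressed as auto-fluorescence equivalency to triamterene.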

[17] = qHTS assay to test for compound auto fluorescence at 535 nm (green) in HepG2 cell free culture (AID 720686)
[18] = qHTS assay to test for compound auto fluorescence at 460 nm (blue) in HepG2 cells (AID 720687)
Outline: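 HepG2 cells in MEM with 10% FBS, attached overnight at 37 C, were exposed to compound or DMSO for 1 hr at 37 C, 5% CO2. Blue fluorescence was read at 405/460 nm, with triamterene as reference fluorophore.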

[19] = target: Glucocorticoid receptor (Homo sapiens) (UniProt P04150); assay: qHTS assay to identify small molecule agonists of the glucocorticoid receptor (GR) signaling pathway (AID 720691; active means well fitted activation curve with a large enough effect in the signal ratio in the repeat runs, not every such curve was filed as active; the % refers to the signal ratio)
Outline: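 Agonist mode in a HeLa line carrying a GRE-controlled beta-lactamase reporter. Compounds act for 18 h at 37 C before a 2 h room-temperature FRET substrate step and fluorescence reading.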

[20] = target: Glucocorticoid receptor (Homo sapiens) (UniProt P04150); assay: qHTS assay to identify small molecule antagonists of the glucocorticoid receptor (GR) signaling pathway (AID 720692; active means well fitted inhibition curve with a large enough effect in the signal ratio in the repeat runs, not every such curve was filed as active; the % refers to the signal ratio)
Outline: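 Cells plated, rested 4 h at 37 C/5% CO2; compounds in DMSO pin-transferred; dexamethasone added to 5 nM final; 18 h at 37 C; B/G FRET substrate added, 2 h room temperature; fluorescence measured.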

Measured: Potency

Sequence of Glucocorticoid receptor (Homo sapiens) (P04150 whole entry, looked up): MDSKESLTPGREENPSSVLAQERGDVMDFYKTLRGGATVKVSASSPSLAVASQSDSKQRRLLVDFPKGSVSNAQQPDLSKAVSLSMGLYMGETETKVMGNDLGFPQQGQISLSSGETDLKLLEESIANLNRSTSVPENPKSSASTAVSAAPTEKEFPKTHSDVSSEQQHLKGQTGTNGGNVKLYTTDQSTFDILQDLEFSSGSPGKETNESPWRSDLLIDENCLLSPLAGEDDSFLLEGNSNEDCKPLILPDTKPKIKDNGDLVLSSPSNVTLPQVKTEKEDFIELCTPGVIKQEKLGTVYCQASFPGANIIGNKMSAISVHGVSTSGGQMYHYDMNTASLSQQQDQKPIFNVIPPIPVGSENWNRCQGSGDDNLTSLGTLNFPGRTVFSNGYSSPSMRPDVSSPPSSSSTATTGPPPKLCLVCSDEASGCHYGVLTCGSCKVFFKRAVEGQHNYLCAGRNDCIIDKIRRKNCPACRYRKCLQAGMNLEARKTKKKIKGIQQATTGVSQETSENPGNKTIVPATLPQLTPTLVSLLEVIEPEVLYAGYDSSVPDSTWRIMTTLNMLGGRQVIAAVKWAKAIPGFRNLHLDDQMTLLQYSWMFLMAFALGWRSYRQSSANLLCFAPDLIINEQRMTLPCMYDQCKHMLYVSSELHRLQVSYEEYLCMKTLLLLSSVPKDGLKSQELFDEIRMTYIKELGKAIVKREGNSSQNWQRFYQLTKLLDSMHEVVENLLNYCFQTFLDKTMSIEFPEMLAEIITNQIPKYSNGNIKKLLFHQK

CCCCCCCC
inactive: all assays above

CCN1C(=O)c2ccccc2C1Nc1ccc(OCCN2CCCCC2)cc1 (stereo unspecified)
inactive: all assays above

CC(=O)OCC=C(C)C
not listed: [17] | [20]
inactive: all other assays above

OC[C@H]1O[C@H](O[C@H]2O[C@H](CO)[C@@H](O)[C@H](O)[C@H]2O)[C@H](O)[C@@H](O)[C@@H]1O
not listed: [16]
inactive: all other assays above

O=C(O)c1cc(=O)c2ccccc2o1
not listed: [12] | [16] | [17] | [18]
inactive: all other assays above

O=C(/C=C/c1ccc(O)c(O)c1)O[C@@H](C(=O)O)[C@@H](OC(=O)/C=C/c1ccc(O)c(O)c1)C(=O)O
not listed: [12] | [18]
inactive: all other assays above
